Values without a mark were called inactive. Active and inactive are the calls of the source.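 How the source made its calls: active means inhibition above about 23% in any of six single-dose repeats (limit read from the data); inactive means the rest.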
The molecules below were run against Intestinal-type alkaline phosphatase (Homo sapiens) (UniProt P09923) (assay: human IAP inhibitors, confirmation, biochemical, luminescence, single concentration, uHTS hits (AID 434927;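 further: plate controls were DMSO wells with enzyme for no effect and wells lacking enzyme for full effect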)). Settings: purified human IAP, CDP-Star luminescence, 30 min; at 8.3 µM; stronger effect = higher value.
Chain of Intestinal-type alkaline phosphatase (Homo sapiens) (P09923 whole entry, looked up): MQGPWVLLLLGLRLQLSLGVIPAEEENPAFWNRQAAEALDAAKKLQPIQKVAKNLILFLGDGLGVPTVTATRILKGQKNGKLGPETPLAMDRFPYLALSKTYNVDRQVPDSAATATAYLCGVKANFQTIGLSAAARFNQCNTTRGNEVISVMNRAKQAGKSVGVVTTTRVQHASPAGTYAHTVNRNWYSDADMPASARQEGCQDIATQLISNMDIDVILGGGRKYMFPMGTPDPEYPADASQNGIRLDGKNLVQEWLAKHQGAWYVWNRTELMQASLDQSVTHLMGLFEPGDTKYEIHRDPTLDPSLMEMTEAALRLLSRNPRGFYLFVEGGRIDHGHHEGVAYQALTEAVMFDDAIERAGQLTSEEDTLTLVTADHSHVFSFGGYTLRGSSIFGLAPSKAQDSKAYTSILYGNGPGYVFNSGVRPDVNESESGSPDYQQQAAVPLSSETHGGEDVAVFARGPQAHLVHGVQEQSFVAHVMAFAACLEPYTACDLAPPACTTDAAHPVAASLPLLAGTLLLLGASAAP
`Cc1ccc(O)c(N/C=C/C(=O)c2ccc(F)cc2)c1` showed an inhibition of -120%. `O=C(COc1ccc(Br)cc1)NCCCn1ccnc1` was tested, and the inhibition was 50.5% (active). For `COc1ccc(C2=Nc3cc(C)ccc3OC2)cc1`, the inhibition was 58.3% (active). With `COc1ccc(NC(=O)CCN2CCN(S(=O)(=O)c3cc(Cl)ccc3OC)CC2)cc1` the inhibition was 35.6% (active). `O=C(NN1C(=O)CSC1=S)C(=O)NN1C(=O)CSC1=S` was tested, and the inhibition was 73.8% (active). `O=C(CCN1C(=O)/C(=C/c2ccccc2Cl)SC1=S)NNC(=O)c1ccccc1O` was tested, and the inhibition was 62.3% (active). With `O=C(CSc1ncn[nH]1)NCCc1ccccc1` the inhibition was -113%. Molecule `CCOc1cccc(OCCOCCOc2ccccc2C(C)=O)c1` has an inhibition of -219%. In the case of `O=C(O)C1OC(Oc2c(-c3ccc(O)c(O)c3)oc3cc(O)cc(O)c3c2=O)C(O)C(O)C1O` (centres undefined), the inhibition is reported as 32.1% (active). `Cc1cccc(SCc2noc(C(=O)NCC3CCCO3)c2C(=O)O)c1` (centres undefined) gave an inhibition of -213%. For `CCC(NC(=S)NC1CCCCC1)c1ccc(C(C)C)cc1` (centres undefined), the inhibition was -24.1%. `CCC(C)(C)C1CCc2[nH]nc(C(=O)N/N=C(\C)c3ccco3)c2C1` (centres undefined) was tested, and the inhibition was 62.7% (active). `O=C(COc1ccc2ccccc2c1Br)N1CCCCC1` gave an inhibition of -50.2%. `Cc1cc(OCC(=O)Nc2ncn[nH]2)ccc1Cl` gave an inhibition of -87%. `Cc1cc(NC(=O)c2ccc(N3C(=O)C4C5C=CC(C5)C4C3=O)cc2)no1` (centres undefined) gave an inhibition of -161%. With `Cc1[nH]n(-c2nc(-c3ccccc3F)cc(=O)[nH]2)c(=O)c1CCO` the inhibition was -39.7%. For `CC(C)C(=O)NC(=S)Nc1ccccc1C(=O)Nc1ccccc1`, the inhibition was -108%. With `Cc1cc(C(=O)NC2CC(C)(C)Cc3c2cnn3-c2ccccc2)n[nH]1` (centres undefined) the inhibition was 62.1% (active). For `O=C(Nc1ccon1)c1nc[nH]c1C(=O)NCc1ccccc1`, the inhibition was 88.5% (active).

Source: PubChem BioAssay AID434927 (Sanford-Burnham Center for Chemical Genomics, 2010)
